The results in this text go back to a collection of fitness landscapes (doi:10.1126/science.1257360).

First the molecules themselves.
B1: PhoQ; a variant is named by its letters at X, in order, P23837 (parent)
chain: MKKLLRLFFPLSLRVRFLLATAAVVLVLSLAYGMVALIGYSVSFDKTTFRLLRGESNLFYTLAKWENNKLHVELPENIDKQSPTMTLIYDENGQLLWAQRDVPWLMKMIQPDWLKSNGFHEIEADVNDTSLLLSGDHSIQQQLQEVREDDDDAEMTHSVAVNVYPATSRMPKLTIVVVDTIPVELKSSYMVWSWFIYVLSANLLLVIPLLWVAAWWSLRPIEALAKEVRELEEHNRELLNPATTRELTSLVRNLNRLLKSERERYDKYRTTLTDLTHSLKTPLXXLQXXLRSLRSEKMSVSDAEPVMLEQISRISQQIGYYLHRASMRGGTLLSRELHPVAPLLDNLTSALNKVYQRKGVNISLDISPEISFVGEQNDFVEVMGNVLDNACKYCLEFVEISARQTDEHLYIVVEDDGPGIPLSKREVIFDRGQRVDTLRPGQGVGLAVAREITEQYEGKIVAGESMLGGARMEVIFGRQHSAPKDE

The full ranking holds about 140,000 sequences; the median of “enrichment ratio after two sorts for PhoP signalling” is about 0, and the highest 2% start at about 11. The full list was thinned out, with the highest values kept by preference.

This test covers variants of B1. The test can be described thus: enrichment ratio after two sorts for PhoP signalling (ratio (wild type AVST 3.29)); higher = more functional. The settings on record: with PhoP (E. coli).
With VFTM, the enrichment ratio is at most 0.25.
In the case of VSWM, the enrichment ratio came out at 2.15.
On to VCTM, for which the enrichment ratio came out at 23.
For NSTM the value was at most 0.25.
For the variant KCTM, the enrichment ratio was at most 0.25.
With VSTM, the enrichment ratio was 14.3.
For EPCV, the enrichment ratio is at most 0.25.
As to PQFI, the enrichment ratio is at most 0.25.
IWAV: the enrichment ratio was at most 0.25.
For PCTF, the enrichment ratio was at most 0.25.
For the variant RWFD, the enrichment ratio was at most 0.25.
In the case of ASLR, the enrichment ratio turned out to be 3.29.
As for KCLQ, the enrichment ratio is at most 0.25.
Turning to ASTA, the enrichment ratio was found to be 9.73.
Turning to ALLQ, the enrichment ratio worked out at 14.7.
As for PLLQ, the enrichment ratio is at most 0.25.
For the variant VHLQ, the enrichment ratio is at most 0.25.
Turning to ADLQ, the enrichment ratio came to 3.02.
Under AILQ stands 13.6; under LQLQ, at most 0.25; under ASLQ, 11.8.
Turning to ACLQ, the enrichment ratio stood at 11.6.
In the case of ACLR, the enrichment ratio stood at 8.18.
Take FDLT: the enrichment ratio is at most 0.25.
For DGHY the value was at most 0.25; for FIKM, at most 0.25.
For the variant HWCE, the enrichment ratio was at most 0.25.
For the variant SDKP, the enrichment ratio is at most 0.25.
YSIR: the enrichment ratio was at most 0.25.
WSFS: the enrichment ratio is at most 0.25.
For KRRI, the enrichment ratio was at most 0.25.
For the variant SLHA, the enrichment ratio is at most 0.25.
IGLE: the enrichment ratio was at most 0.25.
As to TPMA, the enrichment ratio was at most 0.25.
As to KSGA, the enrichment ratio was at most 0.25.
As for ELRR, the enrichment ratio is at most 0.25.
Regarding FQKN, the enrichment ratio is at most 0.25.
Under CNES stands at most 0.25; under IDKS, at most 0.25; under TVPS, at most 0.25.
Turning to TGLQ, the enrichment ratio stood at 9.97.
For AGLQ the value was 13.5; for AYLQ, 0.526.
With AQLQ, the enrichment ratio is 5.87.
On to GGLQ, for which the enrichment ratio is 3.13.
Under MFLQ stands at most 0.25; under MGLR, at most 0.25; under MGLQ, 16.
On to AKLQ, for which the enrichment ratio is 41.4.
For HKLQ the value was at most 0.25.
Consider ATLQ, for which the enrichment ratio worked out at 11.5.
As for TKLQ, the enrichment ratio was determined as 6.41.
With NIMF, the enrichment ratio was at most 0.25.
Take YKKL: the enrichment ratio was at most 0.25.
As to ESDI, the enrichment ratio is at most 0.25.
Turning to PSMS, the enrichment ratio is at most 0.25.
For WGKP, the enrichment ratio was at most 0.25.
On to QAMN, for which the enrichment ratio was at most 0.25.
For LSTY, the enrichment ratio was at most 0.25.
Under TCTY stands 14.7.
With KCTY, the enrichment ratio was at most 0.25.
Turning to SCTY, the enrichment ratio was 15.6.
Consider HVTY, for which the enrichment ratio was at most 0.25.
Regarding VCTY, the enrichment ratio is at most 0.25.
Consider DNQA, for which the enrichment ratio was at most 0.25.
On to WMWR, for which the enrichment ratio is at most 0.25.
With GEYP, the enrichment ratio is at most 0.25.
With DMMD, the enrichment ratio is at most 0.25.
Take ACMR: the enrichment ratio worked out at 1.61.
For the variant ACMA, the enrichment ratio came to 34.1.
For ACVG the value was 4.01; for ACGA, at most 0.25; for ACMG, 14.3.
For ACVA the value was 3.46; for ACWF, at most 0.25.
On to ACMF, for which the enrichment ratio is 14.4.
For ACMW the value was at most 0.25.
Under ACMT stands 10.1.
As to ACGF, the enrichment ratio was 6.85.
For the variant ACMK, the enrichment ratio was determined as 17.8.
As for PYWL, the enrichment ratio is at most 0.25.
For DKNN the value was at most 0.25; for FTRE, at most 0.25.
In the case of QRLI, the enrichment ratio was at most 0.25.
For FFKH the value was at most 0.25; for NCDG, at most 0.25.
As for QIFY, the enrichment ratio was at most 0.25.
For VWPM the value was at most 0.25; for ACGG, 4.87.
For ACIG the value was 12.3.
For ACMV the value was 7.12; for ACMI, 21; for ACMS, 8.75.
Regarding ACMQ, the enrichment ratio is 31.7.
Turning to ACVC, the enrichment ratio is 1.02.
Under ACWQ stands at most 0.25.
In the case of WGDV, the enrichment ratio is at most 0.25.
Consider VHHQ, for which the enrichment ratio is at most 0.25.
Regarding TTPE, the enrichment ratio was at most 0.25.
For MDFT the value was at most 0.25; for RPHC, at most 0.25; for NELR, at most 0.25.
For MQVH, the enrichment ratio came to 2.29.
For the variant TPTT, the enrichment ratio was at most 0.25.
As to SPAY, the enrichment ratio was at most 0.25.
For SQCE the value was 24.1.
Regarding SLQI, the enrichment ratio was 5.02.
Under SNYI stands 0.257; under SNQI, 12.5; under DNQN, at most 0.25.
For the variant NQCE, the enrichment ratio is at most 0.25.
For SNAY, the enrichment ratio was 14.8.
In the case of SQQI, the enrichment ratio turned out to be 2.33.
For DMQI the value was at most 0.25; for SNCE, at most 0.25.
DNQI: the enrichment ratio came to 22.9.
Consider REHF, for which the enrichment ratio was at most 0.25.
Turning to APRY, the enrichment ratio was at most 0.25.
For WCFP, the enrichment ratio was at most 0.25.
On to VRKW, for which the enrichment ratio was at most 0.25.
In the case of HDVL, the enrichment ratio is at most 0.25.
Under SLKT stands at most 0.25; under PVHR, at most 0.25; under GYTV, at most 0.25.
Regarding YWVH, the enrichment ratio was at most 0.25.
In the case of HHYP, the enrichment ratio is at most 0.25.
In the case of SRSA, the enrichment ratio was at most 0.25.
On to SQTH, for which the enrichment ratio stood at 3.03.
As to SNSA, the enrichment ratio came out at 13.1.
As for SNDH, the enrichment ratio is at most 0.25.
Turning to SQCA, the enrichment ratio amounted to 8.55.
Under SQCK stands 9.83; under SNHI, at most 0.25.
SQCI: the enrichment ratio amounted to 15.6.
On to SQSA, for which the enrichment ratio stood at 3.01.
Under SNHF stands at most 0.25; under SNCI, 21.8.
Consider SNCA, for which the enrichment ratio was 16.8.
Take DNPA: the enrichment ratio is at most 0.25.
For ILGQ the value was at most 0.25; for SFVQ, at most 0.25; for YVYP, at most 0.25.
Turning to FFCP, the enrichment ratio is at most 0.25.
Regarding LDYA, the enrichment ratio is at most 0.25.
For the variant SSGM, the enrichment ratio came to 13.4.
Under SICE stands 1.33; under SILH, 3.1; under SITW, 4.
On to SICI, for which the enrichment ratio turned out to be 21.
For SSGD the value was at most 0.25; for SICV, 16.6; for SSWM, 6.76.
For SQTM the value was 6.18.
